The text below walks through data of the supplement of paper PMC10849652.

What all share (test): log2 fold change, soluble protein after heating vs DMSO (PISA); higher = thermal stabilisation; K562 lysate, 10 uM; active = over 0.2 and 3.5 SD of the protein, either way, in both replicates (recomputed)
Compound in experiment [1]: C1=CC=C(C=C1)[C@H](COC2=CC3=C(C=C2)NC(=O)N3)NC(=O)C4=CC=CN(C4=O)CC5=CC(=C(C=C5)F)F
The method in brief:
(§1)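 Pellets of K562 cells were dounce-homogenised in PBS pH 7.4 with 1 mM MgCl2, and the crude extract was held at 1 mg/mL protein for a 30 min treatment with 10 μM compound. Aliquots were heated for 3 min over 48°C-58°C and pooled before NP-40 was added to 0.5% at 4°C. The supernatant from 21,000xg for 90 min was quantified by TMTpro 16plex LC-MS/MS with channel sums equalised. Values are reported from duplicates as log-two fold change in thermal stability relative to solvent controls.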

Compound in experiment [2]: CC1=C(SC2=C1C(=N[C@H](C3=NN=C(N32)C)CC(=O)N)C4=CC=C(C=C4)Cl)C
In a few lines: as §1

Compound in experiment [3]: CC1=C2C(=CC=C1)N=C(N(C2=O)C3=CC=CC=C3C)CN4C=NC5=C(N=CN=C54)N
The method in brief: as §1

Compound in experiment [4]: Cc1sc2c(c1C)C(c1ccc(Cl)cc1)=N[C@@H](CC(=O)OC(C)(C)C)c1nnc(C)n1-2
In a few lines: as §1

Compound in experiment [5]: c1ccc([C@@H]2C[C@H]2NC2CCNCC2)cc1
The method in brief:
as §1

About 8,800 targets were measured; listed, in parts, are those with a hit and a random draw of the rest. About 0.5% of all pairs of compound and target were hits. Unmarked numbers belong to inactive results.

Sequence of UniProt Q5VT25 (Q5VT25 whole entry, looked up): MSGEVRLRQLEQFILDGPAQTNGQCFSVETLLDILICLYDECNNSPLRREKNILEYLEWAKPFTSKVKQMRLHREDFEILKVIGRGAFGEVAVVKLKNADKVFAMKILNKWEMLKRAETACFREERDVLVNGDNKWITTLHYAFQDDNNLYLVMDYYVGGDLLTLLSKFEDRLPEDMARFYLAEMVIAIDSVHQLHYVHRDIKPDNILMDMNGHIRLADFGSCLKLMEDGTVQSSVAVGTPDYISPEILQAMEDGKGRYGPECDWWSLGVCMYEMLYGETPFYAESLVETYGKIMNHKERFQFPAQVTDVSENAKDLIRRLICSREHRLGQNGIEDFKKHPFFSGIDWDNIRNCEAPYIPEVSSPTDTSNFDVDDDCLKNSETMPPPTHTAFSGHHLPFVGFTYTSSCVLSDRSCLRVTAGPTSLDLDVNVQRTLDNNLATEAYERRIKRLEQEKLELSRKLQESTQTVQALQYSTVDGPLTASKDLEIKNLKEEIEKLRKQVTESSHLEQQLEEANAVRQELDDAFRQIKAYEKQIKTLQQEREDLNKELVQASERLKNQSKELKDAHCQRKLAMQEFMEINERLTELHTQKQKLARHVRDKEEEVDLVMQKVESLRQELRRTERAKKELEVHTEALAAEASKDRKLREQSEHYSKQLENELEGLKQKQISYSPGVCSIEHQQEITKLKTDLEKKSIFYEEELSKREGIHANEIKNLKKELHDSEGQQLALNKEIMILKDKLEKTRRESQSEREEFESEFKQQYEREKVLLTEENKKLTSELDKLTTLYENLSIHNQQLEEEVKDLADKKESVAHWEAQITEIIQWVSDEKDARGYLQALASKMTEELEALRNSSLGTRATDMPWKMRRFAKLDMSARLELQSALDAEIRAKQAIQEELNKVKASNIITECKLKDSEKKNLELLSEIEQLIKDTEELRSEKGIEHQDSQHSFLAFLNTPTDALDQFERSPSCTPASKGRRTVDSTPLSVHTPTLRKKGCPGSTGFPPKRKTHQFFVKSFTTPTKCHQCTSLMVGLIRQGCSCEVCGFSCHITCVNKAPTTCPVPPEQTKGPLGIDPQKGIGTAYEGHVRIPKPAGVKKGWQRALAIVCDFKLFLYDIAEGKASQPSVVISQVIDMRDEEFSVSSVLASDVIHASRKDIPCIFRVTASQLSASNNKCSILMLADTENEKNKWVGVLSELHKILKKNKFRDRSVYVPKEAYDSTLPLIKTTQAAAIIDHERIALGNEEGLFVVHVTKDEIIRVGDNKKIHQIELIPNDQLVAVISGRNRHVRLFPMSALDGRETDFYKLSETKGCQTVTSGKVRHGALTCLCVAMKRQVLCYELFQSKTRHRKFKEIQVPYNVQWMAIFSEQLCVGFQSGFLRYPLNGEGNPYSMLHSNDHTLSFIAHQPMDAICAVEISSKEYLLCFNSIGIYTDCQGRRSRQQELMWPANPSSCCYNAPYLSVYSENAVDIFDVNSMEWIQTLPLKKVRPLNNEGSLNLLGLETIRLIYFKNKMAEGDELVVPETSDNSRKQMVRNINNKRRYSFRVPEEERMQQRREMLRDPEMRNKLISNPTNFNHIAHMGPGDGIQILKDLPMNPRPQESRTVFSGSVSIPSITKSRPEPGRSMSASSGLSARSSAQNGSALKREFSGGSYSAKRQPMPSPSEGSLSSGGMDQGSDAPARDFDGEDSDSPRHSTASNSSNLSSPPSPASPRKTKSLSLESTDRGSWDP
Sequence of UniProt Q00535 (Q00535 whole entry, looked up): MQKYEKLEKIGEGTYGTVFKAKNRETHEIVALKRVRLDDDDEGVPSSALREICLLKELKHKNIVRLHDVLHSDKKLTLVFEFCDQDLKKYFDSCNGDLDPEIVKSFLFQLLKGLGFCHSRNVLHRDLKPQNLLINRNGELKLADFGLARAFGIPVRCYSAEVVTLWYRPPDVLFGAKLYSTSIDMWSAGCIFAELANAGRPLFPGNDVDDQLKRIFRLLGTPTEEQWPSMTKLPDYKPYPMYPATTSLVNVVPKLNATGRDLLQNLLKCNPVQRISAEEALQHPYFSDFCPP
Sequence of UniProt Q00537 (Q00537 whole entry, looked up): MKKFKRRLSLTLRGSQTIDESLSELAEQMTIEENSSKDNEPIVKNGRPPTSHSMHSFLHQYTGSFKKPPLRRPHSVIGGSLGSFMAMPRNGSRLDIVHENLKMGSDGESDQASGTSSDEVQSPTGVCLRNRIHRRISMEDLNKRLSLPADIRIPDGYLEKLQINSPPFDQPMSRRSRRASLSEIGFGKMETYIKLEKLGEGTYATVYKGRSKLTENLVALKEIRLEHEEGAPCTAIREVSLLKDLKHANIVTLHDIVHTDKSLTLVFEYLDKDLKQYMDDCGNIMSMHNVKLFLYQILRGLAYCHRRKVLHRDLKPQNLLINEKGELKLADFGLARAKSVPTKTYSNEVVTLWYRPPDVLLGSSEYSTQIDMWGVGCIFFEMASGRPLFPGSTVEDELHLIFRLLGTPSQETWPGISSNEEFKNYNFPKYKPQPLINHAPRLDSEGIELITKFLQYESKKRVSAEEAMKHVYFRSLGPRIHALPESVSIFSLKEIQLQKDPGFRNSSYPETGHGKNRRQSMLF
Sequence of UniProt Q14012 (Q14012 whole entry, looked up): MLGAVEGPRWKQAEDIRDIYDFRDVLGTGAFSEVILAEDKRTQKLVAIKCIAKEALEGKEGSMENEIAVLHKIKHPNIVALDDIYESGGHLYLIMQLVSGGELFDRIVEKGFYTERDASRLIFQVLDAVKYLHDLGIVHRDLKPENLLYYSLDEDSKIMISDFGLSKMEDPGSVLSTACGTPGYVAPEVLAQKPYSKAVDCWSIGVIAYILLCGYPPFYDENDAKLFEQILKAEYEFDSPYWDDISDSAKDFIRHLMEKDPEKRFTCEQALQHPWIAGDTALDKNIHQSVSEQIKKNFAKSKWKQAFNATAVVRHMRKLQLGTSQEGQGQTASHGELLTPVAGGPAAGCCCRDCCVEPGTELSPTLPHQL
Sequence of UniProt P45973 (P45973 whole entry, looked up): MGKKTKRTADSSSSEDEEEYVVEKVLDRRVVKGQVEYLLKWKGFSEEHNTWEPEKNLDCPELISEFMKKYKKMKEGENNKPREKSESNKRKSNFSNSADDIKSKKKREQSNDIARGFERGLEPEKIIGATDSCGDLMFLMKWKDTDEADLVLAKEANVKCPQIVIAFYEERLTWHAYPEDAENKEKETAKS
Sequence of UniProt Q9BSU1 (Q9BSU1 whole entry, looked up): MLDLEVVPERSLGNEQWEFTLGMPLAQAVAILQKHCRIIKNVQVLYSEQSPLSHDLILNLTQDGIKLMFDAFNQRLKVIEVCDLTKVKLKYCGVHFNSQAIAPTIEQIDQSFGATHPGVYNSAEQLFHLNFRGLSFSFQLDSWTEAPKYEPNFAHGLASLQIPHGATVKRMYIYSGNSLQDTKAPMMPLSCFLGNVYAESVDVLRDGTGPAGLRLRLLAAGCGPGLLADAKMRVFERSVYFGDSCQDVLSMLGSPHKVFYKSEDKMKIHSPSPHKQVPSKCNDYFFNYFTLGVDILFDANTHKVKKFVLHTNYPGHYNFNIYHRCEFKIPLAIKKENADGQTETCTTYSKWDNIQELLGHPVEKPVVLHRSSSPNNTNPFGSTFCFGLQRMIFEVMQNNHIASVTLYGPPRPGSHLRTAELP
Sequence of UniProt P27824 (P27824 whole entry, looked up): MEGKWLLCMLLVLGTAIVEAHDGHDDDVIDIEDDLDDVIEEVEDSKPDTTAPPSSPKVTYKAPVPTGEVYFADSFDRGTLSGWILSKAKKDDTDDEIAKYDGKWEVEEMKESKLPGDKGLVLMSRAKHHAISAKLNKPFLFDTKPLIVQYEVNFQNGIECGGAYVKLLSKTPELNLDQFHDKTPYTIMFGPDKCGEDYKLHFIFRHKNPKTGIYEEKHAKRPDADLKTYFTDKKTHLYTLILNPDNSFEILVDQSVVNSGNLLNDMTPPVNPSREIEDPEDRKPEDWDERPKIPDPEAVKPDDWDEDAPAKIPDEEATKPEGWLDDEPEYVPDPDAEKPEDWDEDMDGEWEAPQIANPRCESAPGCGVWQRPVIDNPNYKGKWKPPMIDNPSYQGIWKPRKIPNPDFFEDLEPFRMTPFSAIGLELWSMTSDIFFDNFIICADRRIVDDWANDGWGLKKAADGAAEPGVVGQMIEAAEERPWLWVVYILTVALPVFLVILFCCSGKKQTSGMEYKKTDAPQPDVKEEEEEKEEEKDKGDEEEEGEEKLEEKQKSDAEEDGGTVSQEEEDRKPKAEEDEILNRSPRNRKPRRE
Sequence of UniProt Q86WR0 (Q86WR0 whole entry, looked up): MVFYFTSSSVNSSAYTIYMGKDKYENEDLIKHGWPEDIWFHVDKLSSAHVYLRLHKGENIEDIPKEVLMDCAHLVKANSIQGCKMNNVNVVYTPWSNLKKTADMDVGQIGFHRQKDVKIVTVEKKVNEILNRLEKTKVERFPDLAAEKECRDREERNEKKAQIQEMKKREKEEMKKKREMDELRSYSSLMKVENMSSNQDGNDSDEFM
Sequence of UniProt O95674 (O95674 whole entry, looked up): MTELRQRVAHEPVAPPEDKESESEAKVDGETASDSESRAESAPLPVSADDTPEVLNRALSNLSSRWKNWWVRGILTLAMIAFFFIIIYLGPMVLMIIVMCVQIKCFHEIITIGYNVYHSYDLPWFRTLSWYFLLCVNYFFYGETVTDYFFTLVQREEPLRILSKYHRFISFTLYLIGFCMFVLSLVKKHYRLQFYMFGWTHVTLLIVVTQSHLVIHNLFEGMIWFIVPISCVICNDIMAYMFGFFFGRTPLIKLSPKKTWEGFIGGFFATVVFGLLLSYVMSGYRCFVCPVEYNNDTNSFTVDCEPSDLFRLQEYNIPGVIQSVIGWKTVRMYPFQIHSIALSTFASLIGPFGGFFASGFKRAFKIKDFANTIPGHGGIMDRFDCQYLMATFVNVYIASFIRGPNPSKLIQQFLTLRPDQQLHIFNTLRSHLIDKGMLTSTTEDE
Sequence of UniProt P46527 (P46527 whole entry, looked up): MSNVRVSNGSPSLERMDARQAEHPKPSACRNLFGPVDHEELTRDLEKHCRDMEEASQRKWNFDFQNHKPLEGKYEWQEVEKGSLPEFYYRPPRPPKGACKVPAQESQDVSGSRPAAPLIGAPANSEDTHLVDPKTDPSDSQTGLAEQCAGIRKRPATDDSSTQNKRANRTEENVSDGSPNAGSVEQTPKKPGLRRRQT

On to CCDC25 (UniProt Q86WR0), for which the log2 fold change in experiment [1] was 0.008; in experiment [2] it was 0.035; in experiment [3], 0.023; in experiment [4] it was -0.015; in experiment [5], 0.164.

For CBX5 (UniProt P45973), the log2 fold change is 0.04 in experiment [1]; -0.002 in experiment [2]; -0.038 in experiment [3]; 0.031 in experiment [4]; -0.135 in experiment [5].

For BORCS5 (UniProt Q969J3), the log2 fold change in experiment [1] is -0.12; in experiment [2], 0; in experiment [3], -0.015; in experiment [4], -0.005; in experiment [5], -0.011.

Take CDS2 (UniProt O95674): the log2 fold change is 0.01 in experiment [1]; 0.004 in experiment [2]; -0.056 in experiment [3]; -0.034 in experiment [4]; -0.024 in experiment [5].

For the target BET1 (UniProt O15155), the log2 fold change was -0.053 in experiment [1]; 0.013 in experiment [2]; 0.032 in experiment [3]; 0.038 in experiment [4]; 0.009 in experiment [5].

As for CDCA8 (UniProt Q53HL2), the log2 fold change is 0.038 in experiment [1]; 0.037 in experiment [2]; -0.213 in experiment [3]; -0.048 in experiment [4]; 0.104 in experiment [5].

Turning to CDKN1B (UniProt P46527), the log2 fold change is 0.059 in experiment [1]; -0.038 in experiment [2]; 0.146 in experiment [3]; 0.101 in experiment [4]; 0.02 in experiment [5].

On to CANX isoform 2 (UniProt P27824), for which the log2 fold change in experiment [1] is 0.05; in experiment [2] it was -0.022; in experiment [3], -0.005; in experiment [4], -0.027; in experiment [5] it was -0.046.

CELF2 isoform 3 (UniProt O95319): the log2 fold change is -0.009 in experiment [1]; -0.012 in experiment [2]; 0.005 in experiment [3]; 0.012 in experiment [4]; 0.08 in experiment [5].

For the target C18orf25 isoform 2 (UniProt Q96B23), the log2 fold change was -0.005 in experiment [1]; 0.224 in experiment [2]; 0.008 in experiment [3]; 0.089 in experiment [4]; -0.003 in experiment [5].

Consider CHAC2 (UniProt Q8WUX2), for which the log2 fold change in experiment [1] was 0.079; in experiment [2], 0.005; in experiment [3], 0.028; in experiment [4], -0.025; in experiment [5], 0.344 (active).

Regarding CASP6 (UniProt P55212), the log2 fold change in experiment [1] was 0.004; in experiment [2], 0.011; in experiment [3], 0.015; in experiment [4], 0.009; in experiment [5], -0.005.

With C16orf70 (UniProt Q9BSU1), the log2 fold change in experiment [1] is -0.007; in experiment [2], -0.073; in experiment [3] it was -0.071; in experiment [4] it was 0.033.

ATP6V0A2 (UniProt Q9Y487): the log2 fold change in experiment [1] is -0.011; in experiment [2], -0.017; in experiment [3], 0.026; in experiment [4], -0.015; in experiment [5] it was -0.114.

For the target BCL2L12 (UniProt Q9HB09), the log2 fold change in experiment [1] is 0.162; in experiment [2], 0.119; in experiment [3] it was 0.035; in experiment [4], -0.011; in experiment [5] it was -0.044.

For the target CDK5 (UniProt Q00535), the log2 fold change in experiment [1] was -0.01; in experiment [2], -0.03; in experiment [3], -0.021; in experiment [4] it was 0.002; in experiment [5], -0.02.

Turning to ATXN2 (UniProt Q99700), the log2 fold change in experiment [1] was 0.013; in experiment [2] it was 0.016; in experiment [3], 0.075; in experiment [4], -0.02; in experiment [5], -0.021.

CDC42BPA isoform 6 (UniProt Q5VT25): the log2 fold change in experiment [1] is 0.008; in experiment [2] it was -0.003; in experiment [3], -0.008; in experiment [4] it was 0.026; in experiment [5], 0.052.

For CCP110 (UniProt O43303), the log2 fold change in experiment [1] is -0.026; in experiment [2], 0.093; in experiment [3], 0.104; in experiment [4], -0.143.

As for ATG13 isoform 2 (UniProt O75143), the log2 fold change in experiment [1] is 0.001; in experiment [2], 0.026; in experiment [3], 0.055; in experiment [4] it was 0.045; in experiment [5], -0.166.

As for CAMK1 (UniProt Q14012), the log2 fold change in experiment [1] was 0.096; in experiment [2], 0.014; in experiment [3], -0.007; in experiment [4] it was 0.026; in experiment [5], -0.047.

Consider CDK17 isoform 2 (UniProt Q00537), for which the log2 fold change in experiment [1] is 0.072; in experiment [2] it was 0.099; in experiment [3], 0.109; in experiment [4], 0.072; in experiment [5], -0.146.

Consider CDK1 (UniProt P06493), for which the log2 fold change in experiment [1] was 0.037; in experiment [2], -0.009; in experiment [3], 0.042; in experiment [4], 0.021; in experiment [5], 0.018.

As to BAG4 (UniProt O95429), the log2 fold change in experiment [1] was 0.059; in experiment [2], 0.021; in experiment [3], -0.023; in experiment [4] it was 0.03; in experiment [5], 0.003.
